Drawing on PubChem BioAssay (EPA / NIEHS), this text covers AC50 and outcome for four compounds.

The source made the active and inactive calls. How the source made its calls: active means hit-call score of the fitted dose curve at least 0.9, where 1 is the maximum; inactive means score below 0.9.

Holding throughout (settings): mRNA level, 48 h; actives raise or lower the signal
Read-out in one assay: MYC, MYC (gene 4609)
Description: LTEA_HepaRG_MYC: Life Technologies and Expression Analysis (LTEA) Assay for MYC using HepaRG (AID 2283518). The essentials:
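Differentiated human HepaRG cells, plated 48 h then switched to serum-free induction medium, were exposed in duplicate for 48 h to 8-point half-log series up to 100 uM in 0.5% DMSO. MYC mRNA measured by qRT-PCR, normalized to ACTB/GAPDH/POLR2A.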

Read-out in assay [1]: matrix metalloproteinase-3 (MMP3), MMP3 (gene 4314)
Briefly: LTEA_HepaRG_MMP3: Life Technologies and Expression Analysis (LTEA) Assay for matrix metalloproteinase-3 (MMP3) using HepaRG (AID 2283519). The essentials: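 Human liver HepaRG cultures received chemicals (top concentration 100 uM, 0.5% DMSO) for 48 h in duplicate. MMP3 mRNA induction or loss was then assessed via TaqMan qRT-PCR with housekeeping-gene normalisation.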

Read-out in assay [2]: Paternally Expressed 10 (PEG10), PEG10 (gene 23089)
Briefly: LTEA_HepaRG_PEG10: Life Technologies and Expression Analysis (LTEA) Assay for Paternally Expressed 10 (PEG10) using HepaRG (AID 2283520).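 On AC50: PEG10 transcript by qRT-PCR normalised to ACTB GAPDH and POLR2A.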 The method in brief:
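qRT-PCR read-out: PEG10 mRNA normalised to three housekeeping genes, fitted bidirectionally against 0.5% DMSO vehicle. HepaRG cells received test chemicals for 48 h in serum-free induction medium, 8 points, top 100 uM, half-log steps.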

Read-out in assay [3]: Protein phosphatase 2A (PPP2R4), PTPA (gene 5524)
Description: LTEA_HepaRG_PPP2R4: Life Technologies and Expression Analysis (LTEA) Assay for Protein phosphatase 2A (PPP2R4) using HepaRG (AID 2283522). The method in brief: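 HepaRG, 48 h exposure, 8-pt half-log series from 100 uM, 0.5% DMSO vehicle, duplicates. Readout: PPP2R4 mRNA, Fluidigm qRT-PCR, housekeeping-normalized. Bidirectional curve fit vs DMSO baseline.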

Read-out in assay [4]: Phosphatase and tensin (PTEN), PTEN (gene 5728)
Briefly: LTEA_HepaRG_PTEN: Life Technologies and Expression Analysis (LTEA) Assay for Phosphatase and tensin (PTEN) using HepaRG (AID 2283523). The method in brief: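 Expression of PTEN is quantified in the human liver line HepaRG following two days of dosing (top concentration 100 uM, half-log dilutions, 0.5% DMSO). Values derive from bidirectional curve fitting relative to DMSO controls.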

Read-out in assay [5]: solute carrier (SLC22A1), SLC22A1 (gene 6580)
Description: LTEA_HepaRG_SLC22A1: Life Technologies and Expression Analysis (LTEA) Assay for solute carrier (SLC22A1) using HepaRG (AID 2283524). The essentials: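 Transcript induction or suppression of SLC22A1 in human HepaRG cultures is scored after 48 h chemical treatment, with DMSO (0.5%) as baseline for bidirectional fitting. Concentrations span eight half-log points topping at 100 uM.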

Read-out in assay [6]: NAD(P)H dehydrogenase [quinone] 1 (NQO1), NQO1 (gene 1728)
Briefly: LTEA_HepaRG_NQO1: Life Technologies and Expression Analysis (LTEA) Assay for NAD(P)H dehydrogenase [quinone] 1 (NQO1) using HepaRG (AID 2283526). The essentials: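 qRT-PCR read-out (Fluidigm TaqMan), normalized to three housekeeping genes, after 48 h chemical exposure of HepaRG cells. Concentrations: eight points, top 100 uM, half-log steps, 0.5% DMSO vehicle. Gain or loss of signal fitted relative to DMSO.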

Read-out in assay [7]: Nuclear factor erythroid 2-related factor 2 (Homo sapiens) (UniProt Q16236)
Description: LTEA_HepaRG_NFE2L2: Life Technologies and Expression Analysis (LTEA) Assay for Nuclear factor erythroid 2-related factor 2 (NFE2L2) Transcription Factor using HepaRG (AID 2283527).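 On outcome: TaqMan qRT-PCR transcript level normalised to ACTB GAPDH and POLR2A housekeeping genes.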 The essentials: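 Human liver HepaRG line treated in duplicate for 48 h with an eight-point series topping at 100 uM. Gene expression of NFE2L2 by qRT-PCR, bidirectionally fitted against the vehicle control.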

Read-out in assay [8]: succinate dehydrogenase complex iron sulfur subunit B (SDHB), SDHB (gene 6390)
Description: LTEA_HepaRG_SDHB: Life Technologies and Expression Analysis (LTEA) Assay for succinate dehydrogenase complex iron sulfur subunit B (SDHB) using HepaRG (AID 2283528). The method in brief:
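HepaRG cells (~100,000/well, plated 48 h) exposed in duplicate for 48 h in serum-free induction medium to 8-point half-log series from 100 uM in 0.5% DMSO; mRNA by qRT-PCR normalised to ACTB, GAPDH, POLR2A; bidirectional fit versus DMSO.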

Read-out in assay [9]: Signal transducer and activator of transcription 3 (Homo sapiens) (UniProt P40763)
Description: LTEA_HepaRG_STAT3: Life Technologies and Expression Analysis (LTEA) Assay for Signal transducer and activator of transcription (STAT3) using HepaRG (AID 2283529). The essentials: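 In this transcriptional endpoint, HepaRG cultures receive test chemicals at up to 100 uM for 48 h, tested in duplicate. STAT3 mRNA is normalized to ACTB, GAPDH and POLR2A.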

Read-out in assay [10]: solute carrier (SLCO1B1), SLCO1B1 (gene 10599)
Description: LTEA_HepaRG_SLCO1B1: Life Technologies and Expression Analysis (LTEA) Assay for solute carrier (SLCO1B1) using HepaRG (AID 2283530). The method in brief: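 Differentiated human HepaRG cells, plated 48 h, switched to serum-free induction medium and exposed in duplicate for 48 h to 8 half-log concentrations (top 100 uM) in 0.5% DMSO. SLCO1B1 mRNA by TaqMan qRT-PCR, normalized to ACTB/GAPDH/POLR2A.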

Read-out in assay [11]: sulfotransferase 2A1 (SULT2A1), SULT2A1 (gene 6822)
Briefly: LTEA_HepaRG_SULT2A1: Life Technologies and Expression Analysis (LTEA) Assay for sulfotransferase 2A1 (SULT2A1) using HepaRG (AID 2283531). The essentials:
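Differentiated human HepaRG cells in serum-free induction medium were exposed for 48 h to eight half-log concentrations (top 100 uM, 0.5% DMSO). SULT2A1 mRNA was measured by qRT-PCR, normalized to ACTB, GAPDH and POLR2A, and fitted bidirectionally against DMSO.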

Read-out in assay [12]: Transforming Growth Factor (TGFA), TGFA (gene 7039)
Briefly: LTEA_HepaRG_TGFA: Life Technologies and Expression Analysis (LTEA) Assay for Transforming Growth Factor (TGFA) using HepaRG (AID 2283532). The essentials:
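Gene expression of TGFA was quantified by qRT-PCR after human HepaRG cells were treated for 48 h with test chemicals (eight concentrations, highest 100 uM, 0.5% DMSO). Activity in either direction was fitted relative to DMSO.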

Read-out in assay [13]: Transforming Growth Factor (TGFB1), TGFB1 (gene 7040)
Briefly: LTEA_HepaRG_TGFB1: Life Technologies and Expression Analysis (LTEA) Assay for Transforming Growth Factor (TGFB1) Transporter using HepaRG (AID 2283533). The method in brief:
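Differentiated human HepaRG cells in serum-free induction medium were exposed in duplicate for 48 h to eight concentrations (top 100 uM, half-log steps, 0.5% DMSO). TGFB1 mRNA was quantified by qRT-PCR, normalized to ACTB, GAPDH, POLR2A, and fitted bidirectionally against DMSO.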

Read-out in the next assay: TIMP1, TIMP1 (gene 7076)
Description: LTEA_HepaRG_TIMP1: Life Technologies and Expression Analysis (LTEA) Assay for TIMP1 using HepaRG (AID 2283534).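 Further: TaqMan qRT-PCR signal normalized to ACTB GAPDH and POLR2A housekeeping genes.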 The essentials: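 Differentiated human HepaRG cells in serum-free induction medium were exposed 48 h to chemicals (8 half-log concentrations, top 100 uM, 0.5% DMSO). TIMP1 mRNA was quantified by TaqMan qRT-PCR, normalized to ACTB/GAPDH/POLR2A; bidirectional fit versus DMSO.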

Read-out in assay [14]: Tumor necrosis factor receptor 1 (TNFRSF1A), TNFRSF1A (gene 7132)
Description: LTEA_HepaRG_TNFRSF1A: Life Technologies and Expression Analysis (LTEA) Assay for Tumor necrosis factor receptor 1 (TNFRSF1A) using HepaRG (AID 2283535). The essentials:
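Differentiated human HepaRG cells were exposed in duplicate for 48 h in serum-free induction medium to eight concentrations (top 100 uM, half-log steps, 0.5% DMSO). TNFRSF1A mRNA was quantified by qRT-PCR, normalized to ACTB, GAPDH and POLR2A, then fitted bidirectionally against DMSO.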

Read-out in assay [15]: Thyroid Hormone Responsive (THRSP), THRSP (gene 7069)
Briefly: LTEA_HepaRG_THRSP: Life Technologies and Expression Analysis (LTEA) Assay for Thyroid Hormone Responsive (THRSP) using HepaRG (AID 2283536). The essentials:
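Cell model: human HepaRG, approx. 100,000 cells/well, 0.5% DMSO vehicle. Exposure lasts 48 h; phenobarbital 1 mM serves as induction positive control. Gene expression is measured by qRT-PCR against three endogenous control genes.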

Read-out in assay [16]: Pyruvate Dehydrogenase Kinase 4 (PDK4), PDK4 (gene 5166)
Briefly: LTEA_HepaRG_PDK4: Life Technologies and Expression Analysis (LTEA) Assay for Pyruvate Dehydrogenase Kinase 4 (PDK4) using HepaRG (AID 2283525). The method in brief: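 Eight-point, half-log concentration series (max 100 uM, 0.5% DMSO) applied to differentiated HepaRG cells for 48 h in duplicate. Endpoint: PDK4 mRNA induction or repression by qRT-PCR against DMSO baseline.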

Read-out in assay [17]: UDP glucuronosyltransferase (UGT1A1), UGT1A1 (gene 54658)
Briefly: LTEA_HepaRG_UGT1A1: Life Technologies and Expression Analysis (LTEA) Assay for UDP glucuronosyltransferase (UGT1A1) using HepaRG (AID 2283538). The method in brief: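 HepaRG, 48 h chemical exposure (top 100 uM, half-log 8-pt, 0.5% DMSO vehicle), duplicate wells; qRT-PCR (TaqMan, Fluidigm array) for UGT1A1 mRNA, housekeeping-normalized; bidirectional curve fit vs DMSO baseline.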

Sequence of Nuclear factor erythroid 2-related factor 2 (Homo sapiens) (Q16236 whole entry, looked up): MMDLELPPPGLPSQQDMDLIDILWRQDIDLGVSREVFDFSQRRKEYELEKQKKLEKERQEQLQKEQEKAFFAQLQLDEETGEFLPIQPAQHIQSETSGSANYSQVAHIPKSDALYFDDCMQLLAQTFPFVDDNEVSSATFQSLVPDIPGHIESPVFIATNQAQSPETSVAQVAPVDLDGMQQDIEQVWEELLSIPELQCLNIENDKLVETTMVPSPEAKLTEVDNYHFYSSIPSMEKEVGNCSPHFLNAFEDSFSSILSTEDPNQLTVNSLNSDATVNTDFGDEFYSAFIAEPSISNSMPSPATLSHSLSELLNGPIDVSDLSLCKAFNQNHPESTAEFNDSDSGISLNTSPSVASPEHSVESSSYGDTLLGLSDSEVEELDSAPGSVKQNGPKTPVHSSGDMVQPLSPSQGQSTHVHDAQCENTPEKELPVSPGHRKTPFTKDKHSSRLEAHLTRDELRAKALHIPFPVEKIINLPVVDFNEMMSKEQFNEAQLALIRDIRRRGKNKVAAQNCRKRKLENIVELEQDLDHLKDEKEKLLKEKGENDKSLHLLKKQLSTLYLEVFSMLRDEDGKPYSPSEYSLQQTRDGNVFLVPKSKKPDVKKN
Sequence of Signal transducer and activator of transcription 3 (Homo sapiens) (P40763 whole entry, looked up): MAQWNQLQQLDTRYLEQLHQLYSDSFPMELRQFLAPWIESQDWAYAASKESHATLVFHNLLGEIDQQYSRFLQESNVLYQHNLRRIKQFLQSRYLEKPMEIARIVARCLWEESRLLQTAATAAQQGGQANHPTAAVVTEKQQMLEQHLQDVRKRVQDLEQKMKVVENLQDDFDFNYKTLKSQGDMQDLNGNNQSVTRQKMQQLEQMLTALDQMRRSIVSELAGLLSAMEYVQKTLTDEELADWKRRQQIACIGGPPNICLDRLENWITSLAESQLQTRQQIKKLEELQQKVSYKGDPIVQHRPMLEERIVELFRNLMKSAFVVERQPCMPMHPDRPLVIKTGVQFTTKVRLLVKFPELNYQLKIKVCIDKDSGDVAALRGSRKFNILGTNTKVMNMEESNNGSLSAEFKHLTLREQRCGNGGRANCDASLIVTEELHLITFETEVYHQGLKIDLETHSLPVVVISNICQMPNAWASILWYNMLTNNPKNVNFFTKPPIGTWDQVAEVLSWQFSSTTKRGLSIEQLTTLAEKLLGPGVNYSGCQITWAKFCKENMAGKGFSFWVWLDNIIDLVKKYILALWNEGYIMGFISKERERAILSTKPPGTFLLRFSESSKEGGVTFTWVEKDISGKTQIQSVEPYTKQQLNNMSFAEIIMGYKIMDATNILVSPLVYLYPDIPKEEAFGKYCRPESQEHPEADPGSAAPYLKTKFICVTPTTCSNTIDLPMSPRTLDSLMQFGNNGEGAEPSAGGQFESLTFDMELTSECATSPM

One may read the AC50 as the concentration at which the activity in the assay is half-maximal. Turning to `c1ccc(C(O[C@@H]2CCCN(CCc3ccc4c(c3)OCO4)C2)c2ccccc2)cc1`, the AC50 was 83.4 µM (active) in the assay with MYC, MYC (gene 4609); 25.2 µM (active) in [1]; 13.1 µM (active) in assay [2]; 50 µM (active) in assay [3]; 79.6 µM (active) in [4]; 79.2 µM (active) in assay [5]. Further, the AC50 in assay [6] is 78.9 µM (active); in assay [7], 67.8 µM (active); in [10], 86.5 µM (active); in assay [11], 79.3 µM (active); in [12] it was 77.1 µM (active); in assay [13] it was 9.92 µM (active). Besides, the AC50 in [14] was 85.9 µM (active). Moreover, the outcome in assay [8] was “inactive”; in assay [9], “inactive”; with TIMP1, TIMP1 (gene 7076), “inactive”; in assay [15], “inactive”.
In the case of `OC[C@H]1O[C@@H]2O[C@H]3[C@H](O)[C@@H](O)[C@@H](O[C@H]4[C@H](O)[C@@H](O)[C@@H](O[C@H]5[C@H](O)[C@@H](O)[C@@H](O[C@H]6[C@H](O)[C@@H](O)[C@@H](O[C@H]7[C@H](O)[C@@H](O)[C@@H](O[C@H]1[C@H](O)[C@H]2O)O[C@@H]7CO)O[C@@H]6CO)O[C@@H]5CO)O[C@@H]4CO)O[C@@H]3CO`, the outcome in the assay with MYC, MYC (gene 4609) was “inactive”; in [1] it was “inactive”; in assay [2], “inactive”; in assay [3] it was “inactive”; in [4], “inactive”; in assay [5], “inactive”. Besides, the call in assay [6], in assay [7], in assay [8], in assay [9], in [10] and in [12] was inactive. For the same compound, the outcome in assay [13] was “inactive”; with TIMP1, TIMP1 (gene 7076) it was “inactive”; in assay [14] it was “inactive”; in [15], “inactive”.
For `c1ccc2ncccc2c1`, the outcome with MYC, MYC (gene 4609) was “inactive”; in assay [1] it was “inactive”; in assay [2], “inactive”; in assay [3] it was “inactive”; in [4], “inactive”; in assay [5], “inactive”. The compound was classed as inactive in [16], in assay [8], in [9], in assay [10], in assay [12] and in [13]. Besides, the outcome in the assay with TIMP1, TIMP1 (gene 7076) was “inactive”; in assay [14], “inactive”; in assay [15], “inactive”. The AC50 in assay [7] was 50 µM (active).
As to `CNC(C)=O`, the outcome was “inactive” in the assay with MYC, MYC (gene 4609); “inactive” in [1]; “inactive” in [2]; “inactive” in [3]; “inactive” in assay [4]; “inactive” in [5]. Further, the call in [6], in assay [7], in [8], in assay [9], in assay [10] and in assay [11] was inactive. Moreover, the outcome was “inactive” in assay [12]; “inactive” in assay [13]; “inactive” with TIMP1, TIMP1 (gene 7076); “inactive” in assay [14]; “inactive” in assay [15]; “inactive” in assay [17].
